Assay [1] deals with Rho-associated protein kinase 1 (Homo sapiens) (UniProt Q13464). To be noted: at 1 µM.
The target of assay [2] is Rho-associated protein kinase 2 (Homo sapiens) (UniProt O75116). To be noted: at 0.1 µM.
Assay [3] has the same target. To be noted: at 1 µM.
In assay [4] the target is Ribosomal protein S6 kinase alpha-1 (Homo sapiens) (UniProt Q15418). To be noted: at 0.1 µM.
The target is the same in assay [5]. To be noted: at 1 µM.
Assay [6] deals with Ribosomal protein S6 kinase alpha-3 (Homo sapiens) (UniProt P51812). To be noted: at 0.1 µM.
The target is the same in assay [7]. Conditions: at 1 µM.
Assay [8] addresses Ribosomal protein S6 kinase alpha-2 (Homo sapiens) (UniProt Q15349). To be noted: at 0.1 µM.
Assay [9] has the same target. To be noted: at 1 µM.
For assay [10], the target named is Ribosomal protein S6 kinase alpha-6 (Homo sapiens) (UniProt Q9UK32). To be noted: at 0.1 µM.
Ribosomal protein S6 kinase alpha-6 (Homo sapiens), sequence (Q9UK32 whole entry): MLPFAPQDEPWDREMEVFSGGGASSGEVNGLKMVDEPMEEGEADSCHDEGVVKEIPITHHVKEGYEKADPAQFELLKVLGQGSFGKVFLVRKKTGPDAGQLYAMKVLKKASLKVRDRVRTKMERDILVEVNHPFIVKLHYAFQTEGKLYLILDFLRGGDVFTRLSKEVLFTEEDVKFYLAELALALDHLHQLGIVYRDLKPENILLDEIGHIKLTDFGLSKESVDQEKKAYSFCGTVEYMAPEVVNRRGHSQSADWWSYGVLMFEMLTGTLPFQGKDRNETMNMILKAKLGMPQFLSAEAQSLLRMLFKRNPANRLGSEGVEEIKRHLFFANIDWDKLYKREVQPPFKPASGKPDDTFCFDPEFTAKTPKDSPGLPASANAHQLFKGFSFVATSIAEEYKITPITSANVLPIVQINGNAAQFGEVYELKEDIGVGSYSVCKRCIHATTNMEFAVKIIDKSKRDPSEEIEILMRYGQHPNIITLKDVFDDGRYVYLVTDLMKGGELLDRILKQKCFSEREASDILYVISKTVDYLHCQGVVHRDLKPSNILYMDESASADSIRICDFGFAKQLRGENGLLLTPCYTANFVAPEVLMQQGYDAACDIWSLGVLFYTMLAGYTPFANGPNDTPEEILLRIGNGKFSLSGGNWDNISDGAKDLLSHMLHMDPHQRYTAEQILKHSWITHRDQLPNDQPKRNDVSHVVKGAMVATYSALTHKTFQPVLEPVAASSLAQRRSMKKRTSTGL
For assay [11] the target is unchanged. Conditions: at 1 µM.
Assay [12] deals with T1, Serine/threonine-protein kinase Sgk1 (Homo sapiens) (UniProt O00141).
T1 sequence (whole entry): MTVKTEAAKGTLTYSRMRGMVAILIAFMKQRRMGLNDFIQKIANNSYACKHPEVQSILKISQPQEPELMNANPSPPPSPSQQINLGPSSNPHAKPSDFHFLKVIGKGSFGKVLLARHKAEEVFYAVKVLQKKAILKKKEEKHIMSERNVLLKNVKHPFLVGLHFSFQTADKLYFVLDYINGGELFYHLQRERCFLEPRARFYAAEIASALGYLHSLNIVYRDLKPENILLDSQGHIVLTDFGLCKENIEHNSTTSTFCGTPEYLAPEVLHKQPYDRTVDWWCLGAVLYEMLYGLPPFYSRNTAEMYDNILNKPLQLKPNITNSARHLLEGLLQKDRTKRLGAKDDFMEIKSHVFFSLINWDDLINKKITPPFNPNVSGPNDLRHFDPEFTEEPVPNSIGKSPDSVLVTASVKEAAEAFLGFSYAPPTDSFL
To be noted: at 0.1 µM.

For assay [13], the target named is T1, Serine/threonine-protein kinase Sgk1 (Homo sapiens). To be noted: at 1 µM.
Assay [14] deals with T2, Serine/threonine-protein kinase Sgk2 (Homo sapiens) (UniProt Q9HBY8).
T2 sequence (whole entry): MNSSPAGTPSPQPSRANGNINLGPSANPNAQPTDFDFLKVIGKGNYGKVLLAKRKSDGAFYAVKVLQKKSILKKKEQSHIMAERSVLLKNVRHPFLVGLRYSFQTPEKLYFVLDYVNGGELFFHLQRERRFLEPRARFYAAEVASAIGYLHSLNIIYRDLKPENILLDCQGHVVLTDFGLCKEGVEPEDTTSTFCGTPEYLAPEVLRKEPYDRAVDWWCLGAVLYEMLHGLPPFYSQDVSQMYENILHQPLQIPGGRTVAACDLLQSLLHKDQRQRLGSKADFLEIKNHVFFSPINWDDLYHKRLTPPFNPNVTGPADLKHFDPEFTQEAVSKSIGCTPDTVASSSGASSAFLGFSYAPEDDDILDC
To be noted: at 0.1 µM.

Assay [15] concerns the target T2, Serine/threonine-protein kinase Sgk2 (Homo sapiens). Conditions: at 1 µM.
Assay [16] has as its target T3, Serine/threonine-protein kinase Sgk3 (Homo sapiens) (UniProt Q96BR1).
T3 sequence (whole entry): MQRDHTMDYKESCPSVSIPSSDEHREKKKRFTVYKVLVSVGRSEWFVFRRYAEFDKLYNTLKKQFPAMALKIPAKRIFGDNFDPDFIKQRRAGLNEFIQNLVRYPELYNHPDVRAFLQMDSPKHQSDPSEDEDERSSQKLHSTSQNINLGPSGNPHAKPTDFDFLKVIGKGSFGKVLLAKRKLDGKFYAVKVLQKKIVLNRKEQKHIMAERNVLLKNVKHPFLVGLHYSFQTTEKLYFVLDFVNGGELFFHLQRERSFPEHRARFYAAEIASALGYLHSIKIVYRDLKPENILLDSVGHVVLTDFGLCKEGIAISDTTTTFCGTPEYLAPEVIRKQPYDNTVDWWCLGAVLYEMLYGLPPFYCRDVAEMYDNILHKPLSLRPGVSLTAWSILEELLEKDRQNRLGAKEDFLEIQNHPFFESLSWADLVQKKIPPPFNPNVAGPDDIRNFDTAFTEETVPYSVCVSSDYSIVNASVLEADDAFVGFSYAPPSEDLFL
Conditions: at 0.1 µM.

Assay [17] concerns the target T3, Serine/threonine-protein kinase Sgk3 (Homo sapiens). Conditions: at 1 µM.
Assay [18] concerns the target 5'-AMP-activated protein kinase catalytic subunit alpha-1 (Homo sapiens) (UniProt Q13131). Conditions: at 0.1 µM.
The target is the same in assay [19]. To be noted: at 1 µM.
Assay [20] deals with 5'-AMP-activated protein kinase catalytic subunit alpha-2 (Homo sapiens) (UniProt P54646). Conditions: at 0.1 µM.
5'-AMP-activated protein kinase catalytic subunit alpha-2 (Homo sapiens), sequence (P54646 whole entry, looked up): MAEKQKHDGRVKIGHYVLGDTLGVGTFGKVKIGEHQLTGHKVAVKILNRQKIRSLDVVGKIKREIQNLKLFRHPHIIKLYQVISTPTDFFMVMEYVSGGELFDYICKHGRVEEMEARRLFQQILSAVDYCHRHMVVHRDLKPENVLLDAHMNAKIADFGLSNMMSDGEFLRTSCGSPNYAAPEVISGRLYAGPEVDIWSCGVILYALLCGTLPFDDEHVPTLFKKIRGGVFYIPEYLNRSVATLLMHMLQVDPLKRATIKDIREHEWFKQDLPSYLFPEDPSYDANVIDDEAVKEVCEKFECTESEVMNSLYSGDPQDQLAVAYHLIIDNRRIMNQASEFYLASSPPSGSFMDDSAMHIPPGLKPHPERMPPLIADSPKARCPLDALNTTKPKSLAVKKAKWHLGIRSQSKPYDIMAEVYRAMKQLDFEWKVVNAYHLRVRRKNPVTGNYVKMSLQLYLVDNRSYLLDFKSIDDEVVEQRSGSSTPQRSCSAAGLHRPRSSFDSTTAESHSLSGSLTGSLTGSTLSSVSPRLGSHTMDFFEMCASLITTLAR

Ribosomal protein S6 kinase alpha-1 (Homo sapiens), sequence (Q15418 whole entry): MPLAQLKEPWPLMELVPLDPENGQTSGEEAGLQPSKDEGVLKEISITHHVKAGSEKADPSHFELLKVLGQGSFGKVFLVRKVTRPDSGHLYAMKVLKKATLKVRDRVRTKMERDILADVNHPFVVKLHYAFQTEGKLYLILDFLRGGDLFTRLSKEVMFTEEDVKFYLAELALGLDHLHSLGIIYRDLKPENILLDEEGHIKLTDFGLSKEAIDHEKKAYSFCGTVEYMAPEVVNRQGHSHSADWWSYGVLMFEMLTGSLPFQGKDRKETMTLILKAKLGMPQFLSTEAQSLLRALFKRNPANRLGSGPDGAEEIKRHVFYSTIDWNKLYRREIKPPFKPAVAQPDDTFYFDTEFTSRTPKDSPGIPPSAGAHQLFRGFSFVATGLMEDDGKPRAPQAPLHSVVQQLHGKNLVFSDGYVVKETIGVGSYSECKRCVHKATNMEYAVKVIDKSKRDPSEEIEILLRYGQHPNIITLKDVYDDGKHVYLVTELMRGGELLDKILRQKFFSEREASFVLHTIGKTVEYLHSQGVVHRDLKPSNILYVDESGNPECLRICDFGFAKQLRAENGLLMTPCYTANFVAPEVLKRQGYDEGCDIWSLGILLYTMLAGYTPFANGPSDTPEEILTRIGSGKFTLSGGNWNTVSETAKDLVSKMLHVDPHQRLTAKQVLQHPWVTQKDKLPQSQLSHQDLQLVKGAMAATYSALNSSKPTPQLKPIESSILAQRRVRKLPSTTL
5'-AMP-activated protein kinase catalytic subunit alpha-1 (Homo sapiens), sequence (Q13131 whole entry, looked up): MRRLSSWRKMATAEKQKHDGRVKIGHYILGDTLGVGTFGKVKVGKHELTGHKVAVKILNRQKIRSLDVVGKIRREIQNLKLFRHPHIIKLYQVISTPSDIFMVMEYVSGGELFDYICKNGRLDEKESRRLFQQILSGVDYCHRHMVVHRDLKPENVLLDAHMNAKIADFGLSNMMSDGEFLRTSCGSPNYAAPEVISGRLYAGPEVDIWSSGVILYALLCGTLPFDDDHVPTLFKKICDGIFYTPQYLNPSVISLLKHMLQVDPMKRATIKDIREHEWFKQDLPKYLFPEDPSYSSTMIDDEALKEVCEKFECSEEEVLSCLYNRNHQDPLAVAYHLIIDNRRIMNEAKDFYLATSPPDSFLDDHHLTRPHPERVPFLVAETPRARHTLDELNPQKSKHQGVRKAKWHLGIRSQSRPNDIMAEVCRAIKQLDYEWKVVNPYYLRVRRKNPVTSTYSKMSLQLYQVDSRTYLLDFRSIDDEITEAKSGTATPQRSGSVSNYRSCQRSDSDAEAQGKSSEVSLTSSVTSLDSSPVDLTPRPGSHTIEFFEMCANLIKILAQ
Ribosomal protein S6 kinase alpha-2 (Homo sapiens), sequence (Q15349 whole entry): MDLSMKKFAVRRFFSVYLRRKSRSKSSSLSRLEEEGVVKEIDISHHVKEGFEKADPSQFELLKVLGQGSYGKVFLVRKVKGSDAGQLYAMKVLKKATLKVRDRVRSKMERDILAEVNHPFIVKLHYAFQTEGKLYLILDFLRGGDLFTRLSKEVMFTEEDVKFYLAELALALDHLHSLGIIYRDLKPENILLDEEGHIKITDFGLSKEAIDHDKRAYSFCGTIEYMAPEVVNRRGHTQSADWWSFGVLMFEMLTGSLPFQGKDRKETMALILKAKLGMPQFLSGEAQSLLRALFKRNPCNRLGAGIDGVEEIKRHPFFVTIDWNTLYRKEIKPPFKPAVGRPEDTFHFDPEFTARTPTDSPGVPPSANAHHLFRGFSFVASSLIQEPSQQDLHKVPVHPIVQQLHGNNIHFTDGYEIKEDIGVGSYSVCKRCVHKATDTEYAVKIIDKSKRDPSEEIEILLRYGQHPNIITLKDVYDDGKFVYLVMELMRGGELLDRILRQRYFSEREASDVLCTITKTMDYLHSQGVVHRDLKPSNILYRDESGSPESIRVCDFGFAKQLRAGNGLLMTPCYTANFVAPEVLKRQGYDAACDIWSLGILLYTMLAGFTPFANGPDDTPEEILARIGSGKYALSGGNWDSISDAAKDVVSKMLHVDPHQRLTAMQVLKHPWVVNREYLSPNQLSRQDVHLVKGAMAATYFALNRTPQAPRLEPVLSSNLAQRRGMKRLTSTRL
Rho-associated protein kinase 1 (Homo sapiens), sequence (Q13464 2-1354 limits assumed): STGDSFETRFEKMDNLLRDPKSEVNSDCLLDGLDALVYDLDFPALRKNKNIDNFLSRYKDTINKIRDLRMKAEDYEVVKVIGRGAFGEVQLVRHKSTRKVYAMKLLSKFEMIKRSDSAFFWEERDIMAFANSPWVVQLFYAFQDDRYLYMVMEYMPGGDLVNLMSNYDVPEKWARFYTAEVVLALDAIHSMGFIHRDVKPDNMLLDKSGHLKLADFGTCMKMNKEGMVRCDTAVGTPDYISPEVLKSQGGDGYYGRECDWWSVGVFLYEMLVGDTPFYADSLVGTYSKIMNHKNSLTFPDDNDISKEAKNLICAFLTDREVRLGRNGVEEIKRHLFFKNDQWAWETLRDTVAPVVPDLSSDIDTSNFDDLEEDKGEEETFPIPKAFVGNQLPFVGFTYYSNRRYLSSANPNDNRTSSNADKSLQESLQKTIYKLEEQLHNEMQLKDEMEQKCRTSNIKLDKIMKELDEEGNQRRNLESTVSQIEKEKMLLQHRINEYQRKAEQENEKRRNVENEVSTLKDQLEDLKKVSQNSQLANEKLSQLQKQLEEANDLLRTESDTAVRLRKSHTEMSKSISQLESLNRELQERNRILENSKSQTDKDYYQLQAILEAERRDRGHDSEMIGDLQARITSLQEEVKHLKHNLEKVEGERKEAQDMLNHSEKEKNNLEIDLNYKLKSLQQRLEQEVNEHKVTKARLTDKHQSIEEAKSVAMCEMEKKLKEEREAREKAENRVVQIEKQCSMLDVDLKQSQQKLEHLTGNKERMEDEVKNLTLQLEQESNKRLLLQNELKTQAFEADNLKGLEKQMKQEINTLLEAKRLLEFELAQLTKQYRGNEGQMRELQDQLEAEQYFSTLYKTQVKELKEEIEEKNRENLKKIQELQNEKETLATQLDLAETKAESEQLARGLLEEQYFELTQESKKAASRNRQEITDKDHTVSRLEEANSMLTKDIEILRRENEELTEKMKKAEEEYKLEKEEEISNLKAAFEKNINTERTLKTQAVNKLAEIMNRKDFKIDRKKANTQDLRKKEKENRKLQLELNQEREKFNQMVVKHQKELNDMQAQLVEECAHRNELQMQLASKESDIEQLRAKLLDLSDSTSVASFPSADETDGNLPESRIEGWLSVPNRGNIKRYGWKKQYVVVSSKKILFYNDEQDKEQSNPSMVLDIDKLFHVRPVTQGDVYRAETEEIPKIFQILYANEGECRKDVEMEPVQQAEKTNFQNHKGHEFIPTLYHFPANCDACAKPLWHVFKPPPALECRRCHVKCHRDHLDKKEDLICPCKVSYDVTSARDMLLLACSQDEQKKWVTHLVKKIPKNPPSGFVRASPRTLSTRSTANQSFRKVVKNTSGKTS

With `C/C(Nc1ccc(S(N)(=O)=O)cc1)=C1/C(=O)Nc2ccccc21`, the inhibition (in general, the relative decrease from the control value, in per cent) was 5.13% in assay [1]; 2.95% in assay [2]; 9.54% in [3]; 1.62% in assay [4]; 14.5% in [5]; 1.49% in assay [6]. Besides, the inhibition was determined as 14.6% in assay [7]; 2.22% in assay [8]; 23.4% in assay [9]; 2.94% in assay [10]; 20.7% in assay [11]; 5.32% in assay [12]. Besides, the inhibition in assay [13] turned out to be 18.4%; in [14], 1.82%; in assay [15], 2.83%; in [16], 0.76%; in assay [17] it was 2.1%; in assay [18], 1.16%. In addition, the results for the inhibition in assay [19] and in assay [20] were 9.79% and 3.01%, respectively.
Turning to `N#Cc1ccc(Oc2nccc(-c3c(-c4ccc(F)cc4)ncn3C3CCNCC3)n2)cc1`, the inhibition stood at 4.31% in [1]; 2.81% in [2]; 4.38% in assay [3]; 0.36% in assay [4]; 1.46% in assay [5]; 1.39% in assay [6]. In addition, the inhibition was 1.85% in assay [7]; 2.38% in assay [8]; 3.07% in assay [9]; 0.67% in assay [10]; 0.97% in assay [11]; 2.45% in assay [12]. In addition, the inhibition in assay [13] worked out at 2.02%; in assay [14] it was 7.44%; in assay [15], 3.86%; in assay [16], 2.02%; in assay [17], 3.62%; in assay [18] it was 2.27%. Further, the inhibition in assay [19] stood at 3.89%; in assay [20], 3.09%.
Turning to `Cc1ccc(C(=O)NC2CCC2)cc1-c1ccc(C(=O)NCC2CC2)cc1`, the inhibition in assay [1] is 1.32%; in assay [2], 1.03%; in [3], -0.46%; in assay [4], 1.52%; in assay [5], 1.45%; in assay [6] it was 0.97%. For the same molecule, the inhibition in assay [7] worked out at 1.47%; in assay [8], 1.58%; in assay [9] it was 2.68%; in [10] it was 1.63%; in assay [11], 1.08%; in assay [12], 2.17%. Besides, the inhibition is 2.8% in assay [13]; 0.49% in assay [14]; -2.52% in assay [15]; 0.54% in [16]; 1.57% in assay [17]; 1.41% in assay [18]. In addition, the inhibition in assay [19] was found to be 1.46%; in assay [20] it was 1.35%.
`COc1ccc(C2=C(N3CCc4ccccc43)C(=O)NC2=O)cc1`: the inhibition in assay [1] stood at 1.57%; in [2] it was 2.97%; in [3], 3.17%; in assay [4], 2.46%; in [5], 4.09%; in assay [6], 0.95%. The inhibition in assay [7] came to 1.69%; in assay [8], 2.16%; in [9], 3.86%; in assay [10], 2.62%; in assay [11], 4.12%; in assay [12] it was 5.57%. Besides, the inhibition is 2.06% in [13]; -2.15% in assay [14]; -5.83% in [15]; 4.38% in assay [16]; 1.94% in [17]; 4.29% in assay [18]. Further, the results for the inhibition in assay [19] and in assay [20] were 5.67% and 1.73%, respectively.
`COc1cc2ncn(-c3cc(OCc4ccccc4C(F)(F)F)c(C(C)=O)s3)c2cc1OC`: the inhibition in assay [1] came to 2.18%; in [2] it was 1.87%; in [3] it was 2.95%; in assay [4], 1.38%; in [5], 2.01%; in [6], 0.97%. Besides, the inhibition in assay [7] worked out at 1.14%; in [8] it was 2.48%; in assay [9] it was 2.5%; in assay [10], 1.64%; in assay [11], 1.71%; in [12], 2.88%. The inhibition came out at 2.59% in assay [13]; 3.09% in assay [14]; 3.04% in assay [15]; 3.08% in assay [16]; 2.17% in assay [17]; 1.8% in [18]. The inhibition in [19] was 2.83%; in [20], -0.02%.
For `CN1CCN(CCCNc2nc3ccc(Oc4ccc(NC(=O)Nc5cc(C(F)(F)F)ccc5F)cc4)cc3[nH]2)CC1`, the inhibition is 3.23% in assay [1]; 0.43% in assay [2]; 0.51% in assay [3]; 1.08% in assay [4]; -1.68% in assay [5]; 1.52% in [6]. Moreover, the inhibition was -0.48% in assay [7]; 0.97% in assay [8]; 2.27% in assay [9]; 1.31% in assay [10]; -0.1% in assay [11]; 4.51% in assay [12]. The inhibition was found to be 5.49% in assay [13]; 0.79% in [14]; 1.09% in assay [15]; 3.14% in assay [16]; 0.75% in assay [17]; 1.09% in [18]. Also, the inhibition in assay [19] was -0.25%; in assay [20], 2.94%.

The values above are taken from ChEMBL document CHEMBL1961873, “Compounds: GSK PKIS; Assays: Nanosyn kinase panel” (2012).
